KDM5B inhibitor: blocks human KDM5B histone demethylase activity; Q9UGL1; KDM5B demethylase, FDH-coupled NADH fluorescence (FDH is formaldehyde dehydrogenase); Potency, µM (series often up to 57.7 µM), most hits filed as inhibitors; 220,000 tested, 2.6% active; AID 1347165; active = well fitted inhibition curve with a large enough effect; inconclusive = small, poorly fitted or top-dose-only effect; inactive = no such curve, though single readings can be large or run the other way; also: potency is read from the fitted curve at half-maximal effect; 0% is about no effect; nearly all actives have a fitted effect of over 70% in size
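KDM5BΔAP (200 nM final) in 50 mM HEPES pH 7.5, 0.01% Tween-20 was preincubated 10 min at RT with compound over a concentration range. Substrate mix (H3K4me3 12.5 µM, α-KG 25 µM, Fe²⁺, ascorbate, NAD⁺, FDH) was added, and NADH fluorescence change over 30 min gave dose-response curves.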
IP6K1 inh: inhibitors of human IP6K1; IP6K1 kinase, ADP-Glo luminescence, 2 h; active compounds read low; activity change, % (series mostly up to about 58 µM); 140,000 tested, 0.81% active; in the data active = activity change below about -25%; also: % is scaled to controls: 0 for no effect and ±100 for the full control effect
Target sequence (Q92551 whole entry, looked up): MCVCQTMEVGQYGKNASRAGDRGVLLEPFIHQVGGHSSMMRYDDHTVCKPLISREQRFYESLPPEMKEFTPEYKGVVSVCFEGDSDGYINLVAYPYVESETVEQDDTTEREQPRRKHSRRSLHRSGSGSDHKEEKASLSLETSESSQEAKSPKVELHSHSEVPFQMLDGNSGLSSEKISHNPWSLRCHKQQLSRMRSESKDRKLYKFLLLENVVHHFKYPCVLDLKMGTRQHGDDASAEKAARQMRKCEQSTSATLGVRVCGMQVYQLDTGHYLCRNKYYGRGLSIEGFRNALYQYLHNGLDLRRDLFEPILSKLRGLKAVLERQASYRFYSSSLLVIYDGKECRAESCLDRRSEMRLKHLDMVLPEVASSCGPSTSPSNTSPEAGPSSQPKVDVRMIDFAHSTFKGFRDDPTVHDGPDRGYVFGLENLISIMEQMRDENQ
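ADP-Glo luminescence measures ADP made by human IP6K1 during a 2 h RT reaction with ATP/IP6 (mix at 1.3 mM/130 uM); top library doses 57.5 and 19.1 uM final.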
The depositor's hits bear a star; i = inactive; ? = inconclusive; . = no result given. A selection: hits, their analogues and other compounds. The true share with any hit is near 2.8%.

SMILES	KDM5B inhibitor	IP6K1 inh
Cc1nc(-c2ccc(N(C)C)cc2)cc([C@H]2CN3CC[C@H]2C[C@@H]3CNC(=O)N2CCOCC2)n1	28µM*	2
Cc1ccccc1-c1ccc2n(c1=O)C[C@H]1C[C@@H]2CN(C(=O)CCC(=O)O)C1	?	21
CCCS(=O)(=O)N1[C@H]2CC[C@@H]1c1cnc(-c3ccc(F)cc3)nc1C2	i	41
COc1ccc([C@@H]2CN(S(=O)(=O)N3CCCC3)[C@@H]3C4CCN(CC4)[C@@H]32)cc1	i	13
COc1ccc([C@@H]2CN(c3nccc(C)n3)[C@@H]3C4CCN(CC4)[C@@H]32)cc1	14µM*	17
O=C(NCCNC(=O)c1cn(Cc2ccccc2)c2ccccc12)c1ccncc1	i	.
CC(=O)O[C@H]1CN2CCC1CC2	.	-11
CCOc1ccc(CN(CCc2ccc3c(c2)OCO3)Cc2cccc(Br)c2)cc1	?	-57*
O=C(NC1CCCCC1)[C@H]1CN2CC[C@H]1C[C@@H]2Cn1cc(C2(O)CCCC2)nn1	i	8
O=C(c1sc2cc(F)ccc2c1Cl)N1CCC2(CC1)OCCO2	i	.
Cc1nc(-c2ccc(N(C)C)cc2)cc([C@H]2CN3CC[C@H]2C[C@@H]3CNC(=O)C(C)(C)C)n1	32µM*	12
OCC1CN(C2CCC2)CC12CCN(Cc1cccnc1)CC2 (stereo not given)	?	11
O=C(COc1ccc2c(-c3ccccc3)cc(=O)oc2c1)N1CCN(CCO)CC1	i	.
CN(Cc1ccccc1)C[C@H]1CN2CC[C@H]1C[C@@H]2CNC(=O)c1ccc(C(F)(F)F)cc1	i	-2
O=C1C[C@@H]2CCN(C3COC3)C[C@@H]2CCN1	i	3
O=C(C1CCCCC1)N1C[C@@H]2C[C@H](C1)c1c(-c3cccs3)ccc(=O)n1C2	i	10
COc1cc2c(cc1OCc1ccncc1)NC(=O)C21CCN(c2ccccn2)CC1	28µM*	-11
CCCCN1CC(C(=O)Nc2ccc(C(=O)Nc3ccc(C#N)c(Cl)c3)cc2)CC1=O (stereo not given)	i	.
O=C(c1ccc(F)cc1)N1C[C@@H]2C[C@H](C1)c1c(/C=C/c3ccc(Cl)cc3)ccc(=O)n1C2	32µM*	-1
O=C(O)COCC(=O)N1C[C@@H]2C[C@H](C1)c1ccc(-c3cccc(C(F)(F)F)c3)c(=O)n1C2	32µM*	4
CC(=O)N1C[C@@H]2C[C@H](C1)c1ccc(NC(=O)Nc3ccccc3)c(=O)n1C2	28µM*	-6
COc1ccc(-c2cc([C@H]3CN4CC[C@H]3C[C@@H]4CNC(=O)N3CCOCC3)nc(C)n2)cc1OC	22µM*	-8
Cc1nc(-c2ccc(N(C)C)cc2)cc([C@H]2CN3CC[C@H]2C[C@@H]3CNC(=O)C2CC2)n1	?	3
O=C(c1ccccc1)N1C[C@@H]2C[C@H](C1)c1ccc(-c3cccc(C(F)(F)F)c3)c(=O)n1C2	25µM*	10
Cn1nccc1CN1CCCC2(CC(c3cccnc3)=NO2)C1 (stereo not given)	i	19
SMILES	KDM5B inhibitor	IP6K1 inh
COc1ccccc1-c1cc([C@H]2CN3CC[C@H]2C[C@@H]3COC(=O)Nc2ccc(C(C)C)cc2)nc(C)n1	i	-17
Cc1nc(-c2cccs2)cc([C@H]2CN3CC[C@H]2C[C@@H]3CNC(=O)c2ccc(N(C)C)cc2)n1	i	-8
O=C(c1ccc(F)cc1)N1C[C@@H]2C[C@H](C1)c1c(-c3cncnc3)ccc(=O)n1C2	i	13
CSc1ccc(-c2ccc(=O)n3c2[C@@H]2C[C@@H](CN(S(C)(=O)=O)C2)C3)cc1	35µM*	-1
C[C@@](O)(COc1ccc(C#N)cc1)C(=O)Nc1ccc(C#N)c(C(F)(F)F)c1	.	15
CC(C)=CCC[C@]1(C)C=Cc2c(O)c3c(c(CC=C(C)C)c2O1)O[C@]12C(=C[C@@H]4CC1C(C)(C)O[C@@]2(C/C=C(/C)C(=O)O)C4=O)C3=O	.	-25*
CCCCn1cc(C(=O)c2cccc3ccccc23)c2ccccc21	.	-2
O=C(c1ccc(F)cc1)N1C[C@@H]2C[C@H](C1)c1ccc(C3CCCCC3)c(=O)n1C2	32µM*	10
CSCC(=O)Nc1ccc2n(c1=O)C[C@H]1C[C@@H]2CN(C(=O)c2ccccc2)C1	?	-1
O=C(O)COCC(=O)N1C[C@@H]2C[C@H](C1)c1ccc(-c3cc4ccccc4s3)c(=O)n1C2	?	48
CNC(=O)N1N=C(c2ccc(N)cc2)c2cc3c(cc2CC1C)OCO3 (stereo not given)	.	1
COc1cc2c(cc1OCc1ccccc1)NC(=O)C21CCN(Cc2ccccn2)CC1	i	-12
CCCS(=O)(=O)Nc1ccc(=O)n2c1[C@@H]1C[C@@H](CN(C(=O)c3ccc(OC)cc3)C1)C2	i	5
CN1C(=O)C(Cc2ccc3ccccc3c2)N=C(c2ccc(O)cc2)c2cc(Cl)ccc21 (stereo not given)	.	-16
COc1cc2c(cc1OCC1CCCC1)N([S+](=O)([O-])c1cccc(C(F)(F)F)c1)CC21CCN(CC(=O)O)CC1	i	-3
CN(C)Cc1ccccc1-c1ccc2n(c1=O)C[C@H]1C[C@@H]2CN(C(=O)c2cnccn2)C1	?	3
CN(Cc1ccccc1)Cc1cn(C[C@H]2CC3CCN2C[C@@H]3C(=O)NCc2ccc(F)cc2)nn1 (stereo not given in full)	i	17
CCCS(=O)(=O)N1C[C@@H]2C[C@H](C1)c1c(-c3ccc(Cl)cc3)ccc(=O)n1C2	?	5
O=C1CO[C@H]2CN(Cc3ccccn3)C[C@H]2N1c1ccccc1	i	-3
CC12CCC(O)CC1CCC1[C@@H]2CC(O)C2(C)C(C3=CC(=O)OC3)CCC12O (stereo not given in full)	i	.
O=c1c(-c2cccc(C(F)(F)F)c2)ccc2n1C[C@H]1C[C@@H]2CN(S(=O)(=O)c2cccs2)C1	?	4
COCCn1c(C)cc(C(=O)NC2CCc3nnc(C)n3CC2)c1C (stereo not given)	i	9
O=C(Nc1ccc2n(c1=O)C[C@H]1C[C@@H]2CN(C(=O)c2ccccc2)C1)NC1CCCCC1	35µM*	-2
O=C(CSC1c2ccccc2Oc2ccccc21)Nc1ccccc1C(=O)O	i	.
CC(=O)N1C[C@@H]2C[C@H](C1)c1ccc(NC(=O)COc3ccccc3)c(=O)n1C2	?	-4
SMILES	KDM5B inhibitor	IP6K1 inh
COCC1CN(C2CCC2)CC12CCN(Cc1cccnc1)CC2 (stereo not given)	28µM*	7
c1ccc(C2=NOC3(CCCN(CC4CCCCC4)C3)C2)nc1 (stereo not given)	i	1
O=C(c1ccccc1)N1C[C@@H]2C[C@H](C1)c1ccc(C3CCCCC3)c(=O)n1C2	40µM*	10
C[C@]12CC[C@H](O[C@@H]3O[C@H](CO)[C@@H](O)[C@H](O)[C@H]3O[C@@H]3O[C@H](CO)[C@@H](O)[C@H](O)[C@H]3O)CC1=CC[C@@H]1[C@@H]2CC[C@]2(C)[C@@H](C3=CC(=O)OC3)CC[C@]12O	.	13
COc1cc(OC)c2c(C)c(CC(=O)N3CCN(CCc4ccccn4)CC3)c(=O)oc2c1	i	.
COc1ccccc1C1=NCC(=O)N(CC(=O)Nc2ccccc2)c2sc3c(c21)CCCC3	i	.
Cc1ccccc1-c1ccc2n(c1=O)C[C@H]1C[C@@H]2CN(Cc2cccs2)C1	32µM*	0
O=C(c1ccccc1)N1C[C@@H]2C[C@H](C1)c1ccc(-c3ccc(Cl)cc3)c(=O)n1C2	i	-4
CCOc1ccc(CN(CCc2ccc3c(c2)OCO3)Cc2ccc(C)cc2)cc1	?	-2

Assay outcomes from PubChem BioAssay.
